# Inconclusive results are not listed. Where a call stands in place of a potency, no number is given. The source holds several records for some structures; these can differ, active in one and inactive in another. Calls of active or inactive are those of the source. Unless noted, calls come from the whole dose curve; as a rule, active = well fitted curve in the direction sought with a large enough effect; inconclusive = small, poorly fitted or top-dose-only effect, or another doubt; inactive = no such curve, though single readings can be large; an effect the other way counts as inactive or inconclusive.
# Columns and labels:
# [1] = target: Calcium and integrin-binding protein 1 (Homo sapiens) (UniProt Q99828); test: Primary qHTS for Identification of Calcium Integrin Binding Protein 1 (CIB1) Competitor (AID 1508620);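 note: GST tagged CIB1 binding a fluorescein labelled alphaIIb integrin peptide tracer; top concentration of the series differs between compounds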
# Calcium and integrin-binding protein 1 (Homo sapiens), sequence (Q99828 whole entry, looked up): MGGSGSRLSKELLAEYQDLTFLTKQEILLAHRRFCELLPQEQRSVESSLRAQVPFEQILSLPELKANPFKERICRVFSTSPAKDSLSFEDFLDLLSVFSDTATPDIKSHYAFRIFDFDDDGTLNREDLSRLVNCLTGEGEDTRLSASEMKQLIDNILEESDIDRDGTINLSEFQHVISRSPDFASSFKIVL
# In short: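 CIB1-GST (1 uM final) and compound incubated 15 min at room temperature before adding FITC-alphaIIb peptide tracer (100 nM final). Competition for binding read by fluorescence polarization (ex 480, em 540) after another 15 min at room temperature.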
# [2] = Primary qHTS for small molecule stabilizers of the endoplasmic reticulum resident proteome: Secreted ER Calcium Modulated Protein (SERCaMP) assay (AID 1508630)
# In short: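 GLuc-SERCaMP-expressing SH-SY5Y cells, pretreated 16 h with compound, are challenged with thapsigargin to empty ER calcium stores; after 4 h, coelenterazine is added directly to the medium and luminescence is imaged.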
# [3] = target: Cytochrome P450 2D6 (Homo sapiens) (UniProt P10635); test: Cytochrome P450 family 2 subfamily D member 6 (CYP2D6) small molecule antagonists: luciferase biochemical (cell-free) qHTS assay (AID 1645840; active = well fitted curve in the direction sought with a large enough effect in the repeat runs; an effect the other way counts as inactive or inconclusive; note: nearly all actives have a fitted effect of over 55% in size; note: potency is the fitted concentration of half-maximal effect)
# Cytochrome P450 2D6 (Homo sapiens), sequence (P10635 whole entry, looked up): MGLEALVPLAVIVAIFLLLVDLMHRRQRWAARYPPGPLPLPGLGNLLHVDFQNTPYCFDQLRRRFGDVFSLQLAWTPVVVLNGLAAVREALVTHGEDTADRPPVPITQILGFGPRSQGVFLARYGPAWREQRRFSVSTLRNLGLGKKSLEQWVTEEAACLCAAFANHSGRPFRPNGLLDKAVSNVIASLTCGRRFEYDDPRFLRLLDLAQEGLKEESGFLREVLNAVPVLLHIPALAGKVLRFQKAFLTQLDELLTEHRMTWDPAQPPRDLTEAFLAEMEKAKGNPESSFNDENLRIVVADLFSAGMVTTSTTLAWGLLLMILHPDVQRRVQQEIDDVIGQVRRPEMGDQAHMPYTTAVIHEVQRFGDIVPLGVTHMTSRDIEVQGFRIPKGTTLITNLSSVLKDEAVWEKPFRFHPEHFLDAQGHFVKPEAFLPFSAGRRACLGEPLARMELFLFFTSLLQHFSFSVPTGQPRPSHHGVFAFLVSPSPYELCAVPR
# In short: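 P450-Glo luminescent screen: recombinant CYP2D6 enzyme–proluciferin substrate mix preincubated with compound 10 min at room temperature, then NADPH regeneration added for 1 h at room temperature. Detection reagent added for 20 min; luciferin light read as relative luminescence units.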
# [4] = target: Cytochrome P450 2C9 (Homo sapiens) (UniProt P11712); test: Cytochrome P450 family 2 subfamily C member 9 (CYP2C9) small molecule antagonists: luciferase biochemical (cell-free) qHTS assay (AID 1645842; active = well fitted curve in the direction sought with a large enough effect in the repeat runs; an effect the other way counts as inactive or inconclusive; note: nearly all actives have a fitted effect of over 55% in size; note: potency is the fitted concentration of half-maximal effect)
# Cytochrome P450 2C9 (Homo sapiens), sequence (P11712 whole entry, looked up): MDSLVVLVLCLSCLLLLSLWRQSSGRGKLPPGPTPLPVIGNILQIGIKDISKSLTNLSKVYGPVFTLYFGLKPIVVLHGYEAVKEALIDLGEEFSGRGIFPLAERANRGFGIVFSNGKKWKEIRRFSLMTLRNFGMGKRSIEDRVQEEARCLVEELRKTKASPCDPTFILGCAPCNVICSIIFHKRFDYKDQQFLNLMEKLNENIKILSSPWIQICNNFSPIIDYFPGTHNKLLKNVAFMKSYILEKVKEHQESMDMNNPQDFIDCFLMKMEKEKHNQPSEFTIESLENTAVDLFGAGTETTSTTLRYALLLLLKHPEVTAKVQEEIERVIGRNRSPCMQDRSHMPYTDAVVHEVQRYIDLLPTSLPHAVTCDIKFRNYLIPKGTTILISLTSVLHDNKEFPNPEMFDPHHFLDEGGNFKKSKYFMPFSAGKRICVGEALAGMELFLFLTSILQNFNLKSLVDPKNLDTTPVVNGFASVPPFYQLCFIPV
# In short: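 Luminescence, after 20 min with luciferin detection reagent, reflected CYP2C9 turnover during a 1 h NADPH-driven reaction at 37C. Enzyme-substrate mix contained 0.4% bovine serum albumin and was preincubated with compound 10 min at room temperature.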
# [5] = Primary qHTS for inhibitors of nuclear receptor binding SET domain protein 2 (NSD2) in an isogenic RCH-ACV NSD2 p.E1099K mutant (9B) (AID 1645876); note: nearly all actives have a fitted effect of over 70% in size; note: potency is the fitted concentration of half-maximal effect
# [6] = target: Cytochrome P450 3A4 (Homo sapiens) (UniProt P08684); test: Cytochrome P450 family 3 subfamily A member 4 (CYP3A4) small molecule antagonists: luciferase qHTS assay (AID 1645841; active = well fitted curve in the direction sought with a large enough effect in the repeat runs; an effect the other way counts as inactive or inconclusive; note: nearly all actives have a fitted effect of over 45% in size)
# Cytochrome P450 3A4 (Homo sapiens), sequence (P08684 whole entry, looked up): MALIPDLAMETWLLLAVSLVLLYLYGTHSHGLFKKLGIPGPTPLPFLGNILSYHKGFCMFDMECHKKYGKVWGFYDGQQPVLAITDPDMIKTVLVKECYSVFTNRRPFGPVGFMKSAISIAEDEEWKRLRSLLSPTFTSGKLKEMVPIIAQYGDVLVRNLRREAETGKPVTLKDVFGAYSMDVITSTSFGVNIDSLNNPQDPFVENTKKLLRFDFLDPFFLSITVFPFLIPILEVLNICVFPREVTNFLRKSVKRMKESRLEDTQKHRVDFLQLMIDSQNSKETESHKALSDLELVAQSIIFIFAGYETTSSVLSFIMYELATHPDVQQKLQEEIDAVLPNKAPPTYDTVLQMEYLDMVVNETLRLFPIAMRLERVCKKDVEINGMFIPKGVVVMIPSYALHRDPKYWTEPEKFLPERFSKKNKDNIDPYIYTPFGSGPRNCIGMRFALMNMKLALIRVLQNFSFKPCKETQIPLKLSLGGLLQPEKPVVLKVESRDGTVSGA
# In short: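 Luminescent CYP3A4 activity readout: compounds plus enzyme-substrate mix 10 min at room temperature, reaction started with NADPH regenerating system for 1 h, stopped with detection reagent, read after 20 min. Ketoconazole served as control.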
# [7] = Primary qHTS for inhibitors of nuclear receptor binding SET domain protein 2 (NSD2) in an RCH-ACV wild type WT cells (2C) (AID 1645877); note: nearly all actives have a fitted effect of over 70% in size; note: potency is the fitted concentration of half-maximal effect
# [8] = target: N-terminal Xaa-Pro-Lys N-methyltransferase 1 (Homo sapiens) (UniProt Q9BV86); test: Confirmatory qHTS for Inhibitors of N-terminal methyltransferase 1 (NTMT1): MTaseGlo Assay (AID 1645874);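 note: luminescence from SAH made as NTMT1 methylates SPKRIA peptide using SAM; series mostly up to about 100 µM; nearly all actives have a fitted effect of over 65% in size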
# N-terminal Xaa-Pro-Lys N-methyltransferase 1 (Homo sapiens), sequence (Q9BV86 whole entry, looked up): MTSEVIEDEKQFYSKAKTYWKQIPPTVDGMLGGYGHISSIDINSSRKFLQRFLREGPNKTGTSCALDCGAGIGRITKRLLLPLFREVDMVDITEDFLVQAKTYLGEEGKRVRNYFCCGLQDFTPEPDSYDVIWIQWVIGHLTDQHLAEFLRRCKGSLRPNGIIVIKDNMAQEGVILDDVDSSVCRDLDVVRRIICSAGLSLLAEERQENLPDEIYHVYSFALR
# In short: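 Luminescent MTase-Glo read-out of SAH. 125 nM NTMT1, 100 uM SAM, 1 uM SPKRIA substrate, 30 min RT reaction after 15 min compound preincubation. Normalized to no-enzyme and DMSO controls; Hill fit.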
structure (smiles),measurement,setting,value
NC1=N[C@@]2(c3cc(NC(=O)c4ccc(F)cn4)ccc3F)COC[C@@H]2CS1,Potency,[1],inactive
same,Potency,[2],inactive
COC(=O)N[C@H](C(=O)N1CCC[C@@H]1c1ncc(-c2ccc(-c3ccc(-c4cnc([C@@H]5CCCN5C(=O)[C@@H](NC(=O)OC)C(C)C)[nH]4)cc3)cc2)[nH]1)C(C)C,Potency,[1],inactive
same,Potency,[2],inactive
CN1[C@@H]2CCC[C@@H]1CC(NC(=O)c1nn(C)c3ccccc13)C2 (some centres not stated),Potency,[1],inactive
same,Potency,[2],inactive
CC1(C)S[C@H]2[C@H](NC(=O)[C@@H](N)c3ccc(O)cc3)C(=O)N2[C@@H]1C(=O)O,Potency,[1],inactive
same,Potency,[2],inactive
O=C1Nc2ccc(Cl)cc2C(C#CC2CC2)(C(F)(F)F)O1 (configuration not stated),Potency,[1],inactive
same,Potency,[2],inactive
same,Potency,[3],16.9 µM (active)
same,Potency,[4],12 µM (active)
COc1ccc2c(Oc3ccc(NC(=O)c4c(C)n(CC(C)(C)O)n(-c5ccccc5)c4=O)nc3)ccnc2c1,Potency,[1],inactive
same,Potency,[2],inactive
same,Potency,[3],inactive
same,Potency,[4],19 µM (active)
same,Potency,[5],inactive
O=c1c(-c2ccc(O)cc2)coc2cc(OC3O[C@H](CO)[C@H](O)[C@H](O)[C@H]3O)cc(O)c12 (some centres not stated),Potency,[1],inactive
same,Potency,[2],inactive
same,Potency,[3],30.1 µM (active)
same,Potency,[4],inactive
CCCCCCCCCCCC1=C(O)C(=O)C=C(O)C1=O,Potency,[1],inactive
same,Potency,[2],inactive
same,Potency,[3],inactive
same,outcome,[6],inactive
same,Potency,[5],inactive
same,Potency,[7],inactive
CCOc1ccc(Nc2nc(-c3c(C)nc4ccccn34)cs2)cc1,Potency,[1],inactive
same,Potency,[2],inactive
same,Potency,[3],15.1 µM (active)
same,Potency,[4],13.5 µM (active)
same,Potency,[8],inactive
same,Potency,[5],0.183 µM (active)
same,Potency,[7],183 nM (active) and inactive
O=C(O)CCC1CCC(c2cc(F)ccc2F)(S(=O)(=O)c2ccc(Cl)cc2)CC1 (configuration not stated),Potency,[1],inactive
same,Potency,[2],inactive
same,Potency,[3],inactive
